# CYP2C19 inhib: blockers of cytochrome P450 2C19 activity – biochemical, luminescence, ADME assay, primary screen; 21% of 96,000 active; CYP2C19 Supersomes, luciferin-H EGE luminescence, 30 min; inhibition, % at 5 µM; AID 778, 2007;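 active = CYP2C19 inhibition above a set limit at 5 µM in the primary screen, cut at about 50% in these data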;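 note: plate controls were negative control wells for no effect and 2.5 mM tranylcypromine positive control for full effect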
# Target sequence (P33261 whole entry, looked up): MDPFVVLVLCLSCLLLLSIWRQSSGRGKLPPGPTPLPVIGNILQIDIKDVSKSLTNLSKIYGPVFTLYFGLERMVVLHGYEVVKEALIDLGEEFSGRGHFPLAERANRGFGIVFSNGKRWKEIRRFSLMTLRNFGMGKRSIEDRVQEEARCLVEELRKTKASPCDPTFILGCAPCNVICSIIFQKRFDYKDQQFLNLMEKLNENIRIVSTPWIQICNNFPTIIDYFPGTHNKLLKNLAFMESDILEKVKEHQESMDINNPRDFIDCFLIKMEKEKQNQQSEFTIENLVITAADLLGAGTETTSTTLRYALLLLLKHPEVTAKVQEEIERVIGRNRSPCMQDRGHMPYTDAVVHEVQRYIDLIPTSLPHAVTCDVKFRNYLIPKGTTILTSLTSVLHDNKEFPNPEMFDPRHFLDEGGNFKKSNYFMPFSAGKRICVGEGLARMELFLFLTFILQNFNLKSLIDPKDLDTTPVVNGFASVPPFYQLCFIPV
# CYP2C9 activ: human CYP2C9 activators, primary screen, biochemical, luminescence | Cytochrome P450 2C9 (Homo sapiens), P11712 | AID 1024, 2008 | activation factor at 5 µM | 1.4% of 96,000 active | recombinant CYP2C9, luciferin-H conversion; stronger effect = higher value; factor 1 = untreated enzyme, 0 = blocked;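 active = activation factor of 2 or more for CYP2C9 at a 5 µM dose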;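 note: 0 = sulfaphenazole-blocked wells and 1 = vehicle-only wells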
# CYP2C19 act: human CYP2C19 activators, primary screen, biochemical, luminescence. Cytochrome P450 2C19 (Homo sapiens), P33261. activation factor at 5 µM. 96,000 tested, under 10 active. recombinant CYP2C19, luciferin-H EGE luminescence; stronger effect = higher value; 0 = fully inhibited enzyme, 1 = untreated enzyme. AID 1025, 2008;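 active = activation factor of at least 2 at 5 µM in the primary screen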;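 note: 0 = wells with 2.5 mM tranylcypromine and 1 = vehicle-only wells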
# CYP2C9 inhib: blockers of cytochrome P450 2C9 activity – biochemical, luminescence, ADME assay, primary screen. P11712. CYP2C9 Supersomes, luciferin-H conversion. AID 777, 2007. 20% of 96,000 active. inhibition, % at 5 µM;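 active = blocking of liver enzyme CYP2C9 beyond about 50% at 5 µM, limit read from the data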
# PTK2B oligo ant: antagonists of Pyk2 self-association, primary screen, Q293 cells, FERM NanoBiT luminescence, HTS. Protein-tyrosine kinase 2-beta (Homo sapiens), Q14289. stronger effect = lower value. z-score (the deposit names both 25 µM and 10 µM). 0.83% of 99,000 active. AID 1347419, 2020;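 active = Z-score of -3 or lower, scaled per plate to the spread of control and sample wells; inactive = z-score above -3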;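 note: negative z-score means lost luminescence so less FERM oligomerization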
# An asterisk follows results filed as active; / = no result given. Compounds with a hit are over-represented: about 28% of the library has one in this group of screens.
SMILES,CYP2C19 inhib,CYP2C9 activ,CYP2C19 act,CYP2C9 inhib,PTK2B oligo ant
Cc1ccc(C)c(Oc2nnnn2-c2ccccc2)c1,93*,0.6,0.1,43,-0.74
COc1ccc(S(=O)(=O)N(C)C2CCN(C)CC2)cc1,20,1,0.8,0,/
Cn1c(SCC(=O)NCc2ccco2)nnc1-c1ccccc1,/,/,/,/,0.12
COc1ccc(/C=N/NC(=O)C2c3ccccc3Oc3ccccc32)c(OC)c1,9,1,0.9,4,0.32
CCOC(=O)Cc1cc(=O)n2[nH]c(C)c(-c3ccc(OC)cc3)c2n1,10,0.6,0.9,42,0.23
Cc1cc(C)nc(SCC(=O)n2c3c(c4ccccc42)CCCC3)n1,/,/,/,/,0.81
CCN(CCCCN1C(=O)c2ccccc2C1=O)c1ccc2c(c1)C(=O)N(C)C2=O,45,0.5,0.5,46,-1.1
C=C(C)CSc1nc2c(c(=O)[nH]c(=O)n2C)n1CCC(C)C,27,0.3,0.7,70*,/
Cc1ccccc1-n1nc2c(c1NC(=O)COc1ccc(Cl)cc1)CS(=O)C2 (stereo not drawn),100*,0.8,0,22,/
CCOC(=O)Cn1c(=S)[nH]c2c(oc3ccc(Cl)cc32)c1=O,-2,0.2,1,76*,1.6
COc1ccc(S(=O)(=O)N(C)CC(=O)Nc2ccc(F)cc2)cc1,45,2.2*,0.5,-120,-1.2
COc1ccc(/C=C(/C(=O)Nc2ccccc2C(=O)NC(C)C)c2ccccc2)cc1,43,0.4,0.6,60*,-0.94
CCc1ccc(Oc2cc(C)nc(N)n2)cc1,/,/,/,/,0.55
CCOC(=O)c1c(C)[nH]c(C(=O)COC(=O)C2CC2C)c1C (stereo not drawn),73*,0,0.3,98*,0.08
Cc1ccc(Sc2ncnc3onc(C)c23)cc1,67*,0.8,0.3,23,-0.15
CC(C)CC(=O)OC1C(N2CCOCC2)c2c(ccc(/C=C/C(=O)N3CCOCC3)c2O)OC1(C)C (stereo not drawn),/,/,/,/,0.4
Fc1ccc(C(c2nnnn2C2CCCC2)N(Cc2ccco2)CC2CCCO2)cc1 (stereo not drawn),38,0.9,0.6,13,-1.2
CO/N=C/NC(=O)c1c(OC)ccnc1Oc1cccc(C(F)(F)F)c1,58*,0.9,0.4,9,0.12
Cc1ccc(C(=O)NCC(=O)NCC(=O)OCc2ccc(Oc3ccc([N+](=O)[O-])cc3)cc2)cc1,/,/,/,/,0.69
Nc1nnc(CCC2CCCCC2)s1,73*,1.1,0.3,-12,1.1
COc1ccc(Br)cc1C(=O)O,-18,1.1,1.2,-11,0.17
CCC(c1nnnn1C1CCCC1)N(Cc1cccs1)Cc1cc2cc(C)ccc2[nH]c1=O (stereo not drawn),37,2*,0.6,-98,0.07
COc1cc(C(=O)N2c3ccccc3CC2C)cc(OC)c1OC (stereo not drawn),25,0.8,0.8,23,-0.41
Cc1cccc(NC(=O)CN(C)S(=O)(=O)c2cccs2)c1,80*,0.6,0.2,38,0.32
Cc1ccc(-n2ncc3c(NCCCn4ccnc4)ncnc32)c(C)c1,73*,0.2,0.3,80*,/
SMILES,CYP2C19 inhib,CYP2C9 activ,CYP2C19 act,CYP2C9 inhib,PTK2B oligo ant
O=C(Nc1nccs1)c1cccc(S(=O)(=O)N2CCOCC2)c1,/,/,/,/,0.43
Cc1noc(C)c1C(=O)NC1CCCc2ccccc21 (stereo not drawn),25,0.7,0.8,30,0.92
OC(COc1ccc2ccccc2c1)CN1CCCC1 (stereo not drawn),-3,0.9,1,5,0.79
O=C(CSC1=NCCS1)N1CCN(c2ccc(Cl)cc2)CC1,62*,0.8,0.4,16,0.83
CCOC(=O)C1CCN(C(=O)CS(=O)Cc2nc(-c3ccc(C)cc3)oc2C)CC1 (stereo not drawn),40,0.3,0.6,67*,/
COc1cccc(/C=N/n2c(C)nc3ccccc32)c1OC,39,0.3,0.6,68*,-1.1
COc1ccccc1C(=O)Nc1cc(Cl)ccc1O,7,0.8,0.9,15,-2.4
CCOc1ccc(OCc2ccc(C(=O)O)o2)cc1,70*,0.7,0.3,30,0.79
Cc1ccc(NC(=O)CSc2nnc(-c3ccc(S(=O)(=O)N4CCOCC4)cc3)n2C)cc1,29,0.6,0.7,36,-0.4
CNc1oc(-c2ccccc2)nc1C#N,30,0.9,0.7,5,0.02
Cc1ccc(S(=O)(=O)N(CC(=O)NCc2ccco2)Cc2ccc(F)cc2)cc1,34,0.4,0.7,58*,0.09
O=S1(=O)CCN(Cc2ccc(Cl)c(Cl)c2)CC1,54*,1,0.5,2,2
CCN(CC)CCOC(=O)c1ccc(NC(=O)CCNC(=O)Cn2ccc3ccccc3c2=O)cc1,20,0.5,0.8,50,0.55
COc1ccc(-c2ccc(SCC(=O)N3c4ccccc4CC3C)nn2)cc1OC (stereo not drawn),19,0.7,0.8,30,-3.2*
O=C1c2ccccc2C(=O)N1CCCCN(C(=O)c1cccc([N+](=O)[O-])c1)c1ccc(Cl)cc1,69*,0.4,0.3,61*,-1.5
CCOc1ccc(OCCOCCn2ccnc2)cc1,98*,0.6,0,42,0.3
CC1(C)CC(=O)C2=C(C1)Nc1[nH]n(-c3ccccc3)c(=O)c1C2c1ccc2c(c1)OCO2 (stereo not drawn),55*,0.6,0.5,44,-1.3
CCCCCOC(=O)Cn1c(=O)oc2ccccc21,89*,1.2,0.1,-21,/
CCn1c2ccccc2n2c(=O)c(=O)n(CC(=O)Nc3ccc(C(C)C)cc3)nc12,/,/,/,/,-0.17
CC/C(O)=C(\C#N)c1nnc2n1CCCCC2,-10,1.1,1.1,-8,0.18
COc1ccccc1C(=O)N(Cc1nc(-c2ccc(Cl)cc2)no1)C(C)C,64*,0.7,0.4,32,/
CC(C)C(=O)Nc1cccc(C(=O)Nc2nccs2)c1,20,0.1,0.8,86*,0.01
Cc1ccc2[nH]c3c(c2c1)CN(C(=O)CN1CCN(c2ccccn2)CC1)CC3,11,0.8,0.9,21,-0.08
COC(=O)\C(C(C)=O)=C(/C=C/C=C/C=C/N(C)C)N(C)C,0,0.9,1,7,-0.09
Cc1cccc(N(Cc2cc3ccccc3[nH]c2=O)C(=O)c2ccco2)c1C,-21,1.1,1.2,-10,0.75
COc1ccc(/C=C(/C(=O)Nc2ccccc2C(=O)N2CCCC2)c2ccccc2)cc1,40,0.9,0.6,6,-1.7

# Compound activity from PubChem.
